Test results as given in PubChem BioAssay.
Calls of active or inactive are those of the source.

Test: JC-1 mitochondrial signal, unstimulated MM1S myeloma – cell-based, JC-1 fluorescence, 24 h, 100 nL compound, profiling panel (AID 1170)
Conditions: MM1S mitochondrial potential, higher = more signal
Further: test concentration not given here.

Row | Compound | z-score
1 | CCCc1cc2c(n1Cc1cc(F)cc(F)c1)C(C)C1CN(C(=O)c3ccccc3)C(C)(C(=O)OC)C21 (stereo not given) | -1.79
2 | CCCC[C@@H]1C[C@H]1[C@@H](NC(=O)c1ccco1)c1ccc(-c2ccccc2)cc1 | 0.0163
3 | C=CC[C@@]12N=C(c3ccc(OCCCO)cc3)O[C@@H]1c1ccccc1N(C)C2=O | -0.767
4 | COC(=O)[C@@]1(Cc2ccccc2)N=C(c2ccc(OCCCO)cc2)O[C@H]1c1ccccc1 | -0.354
5 | COc1cccc(-c2cccc(=O)o2)c1 | 0.0881
6 | C=C[C@H](CO[Si](CC)(CC)CC)N(Cc1ccc(OC(C)=O)c(OC)c1)S(=O)(=O)c1ccc(Br)cc1 | -1.84
7 | NC(=O)NCC#Cc1ccc2c(c1)[C@]1(C(=O)N2)[C@H](c2ccc(O)cc2)N2[C@H](c3ccccc3)[C@H](c3ccccc3)OC(=O)[C@H]2[C@@H]1C(=O)O | -0.713
8 | COC(=O)C[C@H]1O[C@]2(C(=O)N(C)c3ccccc32)[C@@H](C)[C@@H]1[Si](C)(C)F | 0.632
9 | O=C1C2C=CC(C(O)c3cc(C(F)(F)F)cc(C(F)(F)F)c3)N(n3cnnc3)C2C(=O)N1Cc1ccccc1 (stereo not given) | 0.914
10 | Cc1nc2cc(Br)ccc2c(=O)o1 | 0.392
11 | C=C(CCCC)/C(=C/C[C@@H](OC(C)=O)c1ccc(OCCO)cc1)c1cnc2ccccc2c1 | -1.16
12 | COc1cc2c(cc1O)C(C1CC1)N(Cc1sc3ccccc3c1Cl)CC2 (stereo not given) | -0.539
13 | COc1cc2c(cc1O)C(c1cccs1)N(C)CC2 (stereo not given) | -1.06
14 | CN1C=C(C(=O)OCCS(C)(=O)=O)C(C(=O)OCCS(C)(=O)=O)=CC(c2ccc(CO)cc2)=CC1C1CC1 (stereo not given) | -0.919
15 | Cc1ccc(N2C(=O)c3ccccc3[C@@H](C(=O)NC3CC3)[C@@H]2c2ccc(CO)cc2)nc1 | -0.446
16 | O=C1C[C@@](C(=O)NCC(F)(F)F)(c2ccc([N+](=O)[O-])cc2)[C@@H](c2ccc(CO)cc2I)N1C1CCCCC1 | -1.02
17 | Cc1ccc(S[C@]2(C(=O)NCCCN(C)C)CC(=O)N(Cc3cc(C(F)(F)F)cc(C(F)(F)F)c3)[C@@H]2c2ccc(CO)cc2)cc1 | 0.339
18 | C=C(COC)/C(=C/C[C@@H](OC(=O)c1ccncc1)c1ccc(CO)o1)c1cc(C(=O)OC)ccc1OC | -1.28
19 | C=C[C@H](OC)[C@@H](OC(=O)Nc1ccc(OC)cc1)c1ccc(O)c(F)c1 | -0.933
20 | COCCOC(=O)N1C(=O)[C@@]2(c3cc(C#CC4(O)CCCCCC4)ccc31)[C@H](c1ccccc1OCCO)N1[C@H](c3ccccc3)[C@H](c3ccccc3)OC(=O)[C@H]1[C@@H]2C(=O)N1CCN(c2ncccn2)CC1 | -1.05
21 | C=CC(=C)[C@H]1Oc2ccccc2S(=O)(=O)N2CCC[C@@H]12 | 0.941
22 | [N-]=[N+]=Nc1ccccc1[C@@H]1OC(c2ccc(OCCCO)cc2)=N[C@]1(Cc1ccccc1)C(=O)N1CCOCC1 | -1.09
23 | COCCOC(=O)N1C(=O)[C@@]2(c3cc(C#CCCO)ccc31)[C@H](C(N)=O)[C@H]1C(=O)O[C@H](c3ccccc3)[C@H](c3ccccc3)N1[C@@H]2c1ccc(O)cc1 | 0.0477
24 | C=C(C(=O)CC[C@@H](OC(=O)c1cccnc1)c1ccccc1OCCO)C(C)C | -1.07
25 | C=CCNC(=O)[C@H]1[C@@H]2C(=O)O[C@@H](c3ccccc3)[C@@H](c3ccccc3)N2[C@@H](c2ccccc2OCCO)[C@]12C(=O)Nc1ccc(C#CCC(C(=O)OC)C(=O)OC)cc12 | -2.23

Test: resazurin metabolic signal in A549 cells – cell-based, resazurin fluorescence, 24 h, PK04 Diversity Set, profiling panel (AID 1171)
Conditions: A549 viability, higher = more signal, called active from +8 up or from −8 down

Row | Compound | z-score
26 | CC(C)[Si]1(C(C)C)O[C@@H](c2ccccc2)c2cc(-c3ccc(-c4ccc(Cl)c(Cl)c4)o3)nc(-c3ccccc3)c21 | 0.613 (inactive)
27 | OCCCC1=CC(c2cccs2)N(Cc2cc3c(cc2Br)OCO3)CC1 (stereo not given) | -0.178 (inactive)
28 | CCOC(=O)C[C@H]1[C@H](OC(=O)c2ccc(C(=O)c3ccccc3)cc2)[C@@H](NC(=O)c2ccc3ccccc3c2)c2cc(OCCCO)ccc2N1C(=O)Cc1ccc(OC)cc1 | 0.0571 (inactive)
29 | C=C(CC1([C@@H](NP(=O)(c2ccccc2)c2ccccc2)[C@H]2C[C@@H]2CCCC)CC1)c1ccccc1 | 4.95 (inactive)
30 | COc1cc(COC(C)=O)ccc1OC(C)=O | 0.339 (inactive)
31 | C=C(CCCC)/C(=C/C[C@@H](OC(=O)c1ccncc1)c1ccc(OCCO)cc1)c1cc(C(=O)OC)ccc1OC | 0.998 (inactive)
32 | C=C(CCCC)C(=O)CC[C@@H](OC(=O)c1ccccc1-c1ccccc1C(=O)O)c1ccc(OCCO)cc1 | 0.128 (inactive)
33 | COCCOC(=O)N1C(=O)[C@@]2(c3cc(C#CCC(C(=O)OC)C(=O)OC)ccc31)[C@H](C(=O)Nc1nc3ccccc3s1)[C@H]1C(=O)O[C@H](c3ccccc3)[C@H](c3ccccc3)N1[C@@H]2c1ccccc1OCCO | -0.454 (inactive)
34 | NC(=O)N1C(=O)C2C(C1=O)C1C=C(c3ccc(CO)cc3)C2C(c2cccs2)N1Cc1cccc(OC(F)(F)F)c1 (stereo not given) | -0.69 (inactive)
35 | COCCOC(=O)N1C(=O)[C@@]2(c3cc(C#CCNC(N)=O)ccc31)[C@H](C(=O)N1CCN(c3ncccn3)CC1)[C@H]1C(=O)O[C@H](c3ccccc3)[C@H](c3ccccc3)N1[C@@H]2c1ccc(OCCO)cc1 | -0.465 (inactive)
36 | CCCc1cc2c(n1Cc1cc(F)cc(F)c1)C(C)C1CN(C(=O)c3ccccc3)C(C)(C(=O)OC)C21 (stereo not given) | -0.675 (inactive)
37 | CCCC[C@@H]1C[C@H]1[C@@H](NC(=O)c1ccco1)c1ccc(-c2ccccc2)cc1 | -1.04 (inactive)
38 | C=CC[C@@]12N=C(c3ccc(OCCCO)cc3)O[C@@H]1c1ccccc1N(C)C2=O | -0.0732 (inactive)
39 | COC(=O)[C@@]1(Cc2ccccc2)N=C(c2ccc(OCCCO)cc2)O[C@H]1c1ccccc1 | -2.02 (inactive)
40 | COc1cccc(-c2cccc(=O)o2)c1 | 0.563 (inactive)
41 | C=C[C@H](CO[Si](CC)(CC)CC)N(Cc1ccc(OC(C)=O)c(OC)c1)S(=O)(=O)c1ccc(Br)cc1 | -0.18 (inactive)
42 | NC(=O)NCC#Cc1ccc2c(c1)[C@]1(C(=O)N2)[C@H](c2ccc(O)cc2)N2[C@H](c3ccccc3)[C@H](c3ccccc3)OC(=O)[C@H]2[C@@H]1C(=O)O | -0.397 (inactive)
43 | COC(=O)C[C@H]1O[C@]2(C(=O)N(C)c3ccccc32)[C@@H](C)[C@@H]1[Si](C)(C)F | 2.22 (inactive)

Row | Compound | z-score
44 | O=C1C2C=CC(C(O)c3cc(C(F)(F)F)cc(C(F)(F)F)c3)N(n3cnnc3)C2C(=O)N1Cc1ccccc1 (stereo not given) | -0.226 (inactive)
45 | Cc1nc2cc(Br)ccc2c(=O)o1 | 0.235 (inactive)
46 | C=C(CCCC)/C(=C/C[C@@H](OC(C)=O)c1ccc(OCCO)cc1)c1cnc2ccccc2c1 | 0.775 (inactive)
47 | COc1cc2c(cc1O)C(C1CC1)N(Cc1sc3ccccc3c1Cl)CC2 (stereo not given) | -0.663 (inactive)
48 | COc1cc2c(cc1O)C(c1cccs1)N(C)CC2 (stereo not given) | -0.568 (inactive)
49 | CN1C=C(C(=O)OCCS(C)(=O)=O)C(C(=O)OCCS(C)(=O)=O)=CC(c2ccc(CO)cc2)=CC1C1CC1 (stereo not given) | -0.267 (inactive)
50 | Cc1ccc(N2C(=O)c3ccccc3[C@@H](C(=O)NC3CC3)[C@@H]2c2ccc(CO)cc2)nc1 | 0.771 (inactive)
51 | O=C1C[C@@](C(=O)NCC(F)(F)F)(c2ccc([N+](=O)[O-])cc2)[C@@H](c2ccc(CO)cc2I)N1C1CCCCC1 | 0.324 (inactive)
52 | Cc1ccc(S[C@]2(C(=O)NCCCN(C)C)CC(=O)N(Cc3cc(C(F)(F)F)cc(C(F)(F)F)c3)[C@@H]2c2ccc(CO)cc2)cc1 | -0.106 (inactive)
53 | C=C(COC)/C(=C/C[C@@H](OC(=O)c1ccncc1)c1ccc(CO)o1)c1cc(C(=O)OC)ccc1OC | 0.386 (inactive)
54 | C=C[C@H](OC)[C@@H](OC(=O)Nc1ccc(OC)cc1)c1ccc(O)c(F)c1 | -0.596 (inactive)
55 | COCCOC(=O)N1C(=O)[C@@]2(c3cc(C#CC4(O)CCCCCC4)ccc31)[C@H](c1ccccc1OCCO)N1[C@H](c3ccccc3)[C@H](c3ccccc3)OC(=O)[C@H]1[C@@H]2C(=O)N1CCN(c2ncccn2)CC1 | -0.461 (inactive)
56 | C=CC(=C)[C@H]1Oc2ccccc2S(=O)(=O)N2CCC[C@@H]12 | 0.0255 (inactive)
57 | [N-]=[N+]=Nc1ccccc1[C@@H]1OC(c2ccc(OCCCO)cc2)=N[C@]1(Cc1ccccc1)C(=O)N1CCOCC1 | -1.56 (inactive)
58 | COCCOC(=O)N1C(=O)[C@@]2(c3cc(C#CCCO)ccc31)[C@H](C(N)=O)[C@H]1C(=O)O[C@H](c3ccccc3)[C@H](c3ccccc3)N1[C@@H]2c1ccc(O)cc1 | -0.3 (inactive)
59 | C=C(C(=O)CC[C@@H](OC(=O)c1cccnc1)c1ccccc1OCCO)C(C)C | -0.414 (inactive)
60 | C=CCNC(=O)[C@H]1[C@@H]2C(=O)O[C@@H](c3ccccc3)[C@@H](c3ccccc3)N2[C@@H](c2ccccc2OCCO)[C@]12C(=O)Nc1ccc(C#CCC(C(=O)OC)C(=O)OC)cc12 | 0.545 (inactive)
